Compound activity deposited in PubChem by National Center for Advancing Translational Sciences (NCATS).
MARV entry inh: inhibitors of Marburg virus binding or cell entry; hit rate 1.8% among 300,000; AID 540276; Marburg virus pseudotyped entry inhibition, cell reporter; Potency, µM (titrated, usually from 37.8 µM), without a hit: at the top dose activity change, negative = inhibition, usual class: inhibitors; calls by dose curve; tested in HEK293 cells; further: potency means the concentration at half of the fitted maximal effect
HCMV antiviral: blocks human cytomegalovirus replication; HFF cells, HCMV-luciferase reporter, 72 h; hits give low values; activity change, negative = inhibition, % at 57.5 µM; hit rate 4.5% among 410,000; AID 1259415; in the data active means activity change below about -60%; inconclusive means no clear call, values can overlap the other calls; inactive means above about -39%
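Inhibition of viral replication was scored as loss of reporter luminescence in HFFs infected with HCMV-luciferase (MOI 1 PFU/cell) for 72 h; compounds tested at 2 doses, normalized to buffer and Salinomycin controls.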
Lassa entry inh: blocks Lassa virus binding to or entry into cells; Potency, µM (highest dose often 37.9 µM), inactives show top-dose activity change, negative = inhibition, hits mostly inhibitors; hit rate 1.2% among 300,000; Lassa virus pseudotype entry inhibition, cell reporter; calls by dose curve; tested in HEK293 cells; further: potency means the concentration at half of the fitted maximal effect; nearly all actives have a fitted effect of over 50% in size
Vaccinia mCherry: inhibitors of vaccinia virus infection (mCherry reporter signal); hit rate 0.63% among 310,000; Potency, µM (top dose mostly 36.5 µM), for inactives: top-dose activity change, negative = inhibition, most hits filed as inhibitors; Vaccinia virus mCherry reporter infection, fluorescence; calls by dose curve; tested in A549 cells; further: potency means the concentration at half of the fitted maximal effect; nearly all actives have a fitted effect of over 35% in size
FMDV inh: antivirals against foot and mouth disease virus; hit rate 1.2% among 410,000; FMDV antiviral cell-based qHTS; Potency, µM (series often up to 57.9 µM), for inactives: at the highest dose activity change, negative = inhibition, usual class: inhibitors; calls by dose curve; tested in HEK293T cells; further: read-out not given here; potency means the concentration at half of the fitted maximal effect; nearly all actives have a fitted effect of over 45% in size
VACV Venus inh: vaccinia inhibition (Venus reporter) | Vaccinia virus Venus reporter expression, fluorescence | Potency, µM (series often up to 36.5 µM), inactives show top-dose activity change, negative = inhibition, actives largely listed as inhibitors | hit rate 0.46% among 330,000; calls by dose curve; tested in A549 cells; further: potency means the concentration at half of the fitted maximal effect; nearly all actives have a fitted effect of over 30% in size
Numbers without * were called inactive; i = inactive; ? = inconclusive; / = no result given; [ ] = remark or other dose. Shown are actives, neighbours in structure and some others; about 6.5% of the full set was active somewhere. On the % scale 0 is the no-effect control and ±100 the full control effect.

SMILES	MARV entry inh	HCMV antiviral	Lassa entry inh	Vaccinia mCherry	FMDV inh	VACV Venus inh
COc1cc2c(cc1NC(=O)/C=C/c1ccccc1)oc1ccccc12	?	-64.2*	?	-4.8%	/	-10.8%
COc1ccc(C(=O)Nc2cccc(/C=C/c3nc4ccccc4c(=O)[nH]3)c2)cc1	/	-84.2*	/	/	?	/
Nc1c(C(=O)NCc2ccco2)c2nc3ccccc3nc2n1CCN1CCCCC1	8.2µM*	-68.0*	-2.3%	-12.5%	/	-19.7%
CCCOc1ccc(/C=C/C(=O)Nc2ccc([N+](=O)[O-])cc2C)cc1	-3.5%	-34.6	-4.3%	-26.8%	-7.5%	-22.7%
COc1ccc(CN2CCN(C(=O)c3ccc(S(=O)(=O)N4CCCCCC4)cc3)CC2)cc1F	?	-77.4*	?	?	14.1µM*	-24.0%
Cc1csc(NC(=O)c2ccco2)n1	?	-84.3*	-11.6%	-8.4%	21.2%	-3.1%
CSc1cccc(NC(=O)CSc2ncccc2C(=O)Oc2cccc([N+](=O)[O-])c2)c1	-4.7%	12.6	13.6%	-1.5%	0.0%	-17.8%
O=C(NCC(c1ccc(F)cc1)N1CCOCC1)c1ccc([N+](=O)[O-])o1 (configuration not stated)	?	-87.1*	-14.1%	-21.7%	-10.8%	-26.0%
CCOC(=O)c1c(NC(=O)CCl)sc(CN(C)C)c1-c1ccccc1	?	-6.2	-22.3%	-13.2%	35.5µM*	-8.7%
CCOc1ccc(NC(=S)NC(=O)/C=C/c2ccc(C)cc2)c([N+](=O)[O-])c1	?	?	?	-13.1%	-21.8%	-9.4%
O=C(CSc1ccccc1)Nc1ccccc1C(=O)O	18.3µM*	89.2	?	/	0.0%	/
O=C(Nc1ccc(N=Nc2ccccc2)c(NC(=O)C2CCCO2)c1)C1CCCO1 (configuration not stated)	?	-61.2*	?	-11.6%	34.5%	?
O=C(/C=C/c1ccco1)Oc1cc(Br)cc(/C=N/NC(=O)c2ccccc2O)c1	?	-100.7*	11.2µM*	2.82µM*	?	?
COc1ccc(/C=C/C(=O)NC(=S)Nc2cc3oc4ccccc4c3cc2OC)cc1	-15.0%	-31.8	-11.6%	-4.3%	-2.9%	-6.6%
O=C(NNC(=S)Nc1ccc(F)cc1)C1CC1c1ccc(Cl)cc1 (configuration not stated)	0.2%	1.2	0.411µM*	-21.0%	-16.1%	-19.0%
O=C(NCc1ccco1)N[C@H]1CC[C@@]23CCCN2C(=O)CCC[C@H]3C1Cc1ccccc1 (some centres not stated)	/	6.2	/	/	/	/
NC(=S)N=Nc1c(O)n(CCCl)c2ccc(Br)cc12	-21.3%	-23.2	-14.5%	?	-17.5%	?
CC(C)CCNC(=O)c1c(N)n(Cc2ccc3c(c2)OCO3)c2nc3ccccc3nc12	?	-34.5	-20.6%	/	-14.0%	/
O=C(CSc1nc(C2CCCCC2)nc2ccccc12)NCc1ccco1	-16.8%[46.1 µM]	-102.4*	5.0%	?	?	?
O=S(=O)(Nc1cccnc1)c1ccc(C2CCCCC2)cc1	?	-65.7*	21.4%	?	-30.6%	?
CC1(C)CC(NCCN2CCN(C3=CC(=C(C#N)C#N)CC(C)(C)C3)CC2)=CC(=C(C#N)C#N)C1	/	-63.4*	/	/	-22.6%	/
OC1(c2ccc3c(c2)CN(Cc2nccs2)CCO3)CCN(c2ccccc2F)CC1	/	/	/	-11.7%	-15.3%	0.0%
Nc1c(C(=O)NCc2ccccc2)c2nc3ccccc3nc2n1-c1ccc2c(c1)OCO2	?	-77.1*	?	-2.1%	/	-13.5%
Cc1ccc(NC(=O)c2cc(S(=O)(=O)N3CCOCC3)cs2)cc1	-2.4%[46.1 µM]	4.2	-29.1%[46.1 µM]	-24.2%	?	-17.3%
COc1ccc2c(Sc3ccccc3)c(C(=O)NCCc3ccc(Cl)cc3)[nH]c2c1	?	15.5	14.4%[46.1 µM]	-14.4%	-11.0%	-16.2%
O=C(CC1N=C2c3ccccc3N=C(SCc3cccc(Cl)c3)N2C1=O)NC1CCCCC1 (configuration not stated)	/	-13.7	-9.1%[46.1 µM]	-20.2%	-14.7%	-17.0%
Cc1ccc2nc(CSc3nnc(NC(=O)c4ccc(C(C)(C)C)cc4)s3)cc(=O)n2c1	/	-33.7	10.6%[46.1 µM]	i	8.9%	-11.8%
COc1cc(=O)n2c(c1C(=O)N(C)Cc1nonc1C)CCN(Cc1ccsc1)CC2	/	/	/	-16.6%	4.2%	4.8%
COc1ccc(CC(=O)Nc2cccc(-c3csc(C)n3)c2)cc1	?	-14.1	?	/	?	-22.5%
